Laboratory results from PubChem BioAssay AID2284349 (EPA ToxCast).
Results filed as inconclusive are left out. Calls of active or inactive are those of the source. Rule for the calls: active = hit-call score of the fitted dose curve at least 0.9, where 1 is the maximum; inconclusive = response in the unintended direction; inactive = score below 0.9.

These compounds were tested against frog Peroxisome Proliferator-activated Receptor-gamma (PPARg), pparg (gene 397769) (UniProt P37234) (assay: ATG_frPPARg_EcoTox2: Attagene TRANS-FACTORIAL EcoTox-2 HepG2 Assay for frog Peroxisome Proliferator-activated Receptor-gamma (PPARg)).
Sequence of frog Peroxisome Proliferator-activated Receptor-gamma (PPARg), pparg (gene 397769) (P37234 whole entry, looked up): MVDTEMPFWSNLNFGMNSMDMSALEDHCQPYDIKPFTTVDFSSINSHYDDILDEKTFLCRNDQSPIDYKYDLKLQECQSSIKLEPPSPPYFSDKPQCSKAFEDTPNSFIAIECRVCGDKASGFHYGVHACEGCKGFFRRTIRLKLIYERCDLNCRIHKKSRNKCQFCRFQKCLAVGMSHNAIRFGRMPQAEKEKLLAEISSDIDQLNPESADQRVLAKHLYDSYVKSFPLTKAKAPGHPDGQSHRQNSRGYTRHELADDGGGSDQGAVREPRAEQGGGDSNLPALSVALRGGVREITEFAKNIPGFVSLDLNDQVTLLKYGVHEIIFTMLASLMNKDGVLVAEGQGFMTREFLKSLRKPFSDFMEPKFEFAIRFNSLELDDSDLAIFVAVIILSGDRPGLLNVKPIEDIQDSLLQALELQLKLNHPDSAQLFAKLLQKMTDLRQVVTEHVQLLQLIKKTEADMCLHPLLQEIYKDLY
Description: ATG_EcoTox2 is a cell-based, multiplexed assay created by modifying the existing Attagene TRANS-FACTORIAL system to include a panel of nuclear receptors from some or all the following species: human (Homo sapiens), african clawed frog (Xenopus laevis), rainbow trout (Oncorhynchus mykiss), japanese medaka (Oryzias latipes), and zebrafish (Danio rerio). The ECOTOX2-FACTORIAL format uses HepG2, a human liver cell line, with measurements taken at 24 hours after chemical dosing in a 24-well plate. ATG_frPPARg_EcoTox2 is one of 29 assay components calculated in the ATG_EcoTox2 assay. It is designed to make measurements of mRNA induction, a form of inducible reporter, as detected with fluorescence intensity signals by Reverse transcription polymerase chain reaction (RT-PCR) and Capillary electrophoresis technology.The assay endpoint ATG_frPPARg_EcoTox2 was analyzed in the positive analysis fitting direction relative to DMSO as the negative control and baseline of activity. Using a type of inducible reporter, measures of mRNA for gain-of-signal activity can be used to understand the reporter gene at the transcription factor-level as they relate to the gene PPARg. Furthermore, this assay endpoint can be referred to as a primary readout, because this assay has produced multiple assay endpoints where this one serves a reporter gene function. To generalize the intended target to other relatable targets, this assay endpoint is annotated to the nuclear receptor intended target family, where the subfamily is non-steroidal.
Human liver HepG2 cells are transiently transfected with multiple reporter transcription units (MRTUs) in 6-well plates using FuGene 6 reagent (Roche; 3 ml FuGene/1 mg DNA). The MRTU constructs are regulated by a cis-regulating element (promoter). Each RTU expresses a GAL4-UAS that regulates the transcription of a nearby target reporter gene sequence. A major difference between the CIS and TRANS system is that in CIS activities of endogenous TFs are measured, whereas the TRANS assay evaluates changes in activities of exogenous, chimeric NR-Gal4 proteins. […] At the end of 24 hour incubation, total RNA was isolated using TriZol reagent (Invitrogen). The isolated RNA is then reverse-transcribed using oligo(dT) primer and Mo-MLV reverse transcriptase (Invitrogen) with DNAse I (Ambion) treatment for 30 min. The one-tenth of the produced cDNA was amplified by PCR using Taq DNA polymerase (Invitrogen) and two reporter sequence-specific primers. The PCR products were fluorescently labeled by primer extension with 6-arboxyfluorescein (6-FAM) 5'-labeled reporter sequence-specific primer (2 min at 95 C, 20 s at 68 C and 10 min at 72 C) and these products were digested with 5U of HpaI (New England Biolabs) for 2h at 37 C. The fragments were purified using Qiaquick PCR columns (Qiagen), analyzed on an ABI 3130xL genetic analyzer (Applied Biosystems) with peak positions identified by using a set of X-rhodamine (ROX)-labeled MapMarker1000 molecular weight standards (BioVentures). The raw capillary electrophoresis data was processed using Attagraph software (Attagene).
With `C[C@@H]1C[C@H]2[C@@H]3CCC4=CC(=O)C=C[C@]4(C)[C@@]3(F)[C@@H](O)C[C@]2(C)[C@@]1(O)C(=O)COP(=O)(O)O` the outcome was “inactive”. In the case of `CC(c1cc2ccccc2s1)N(O)C(N)=O` (stereo not drawn), the outcome is reported as “inactive”. In the case of `Cc1cccc(Nc2cc(Cl)nc(SCC(=O)O)n2)c1C`, the outcome is reported as “inactive”. For `CC(C)(Oc1ccc(CCNC(=O)c2ccc(Cl)cc2)cc1)C(=O)O`, the outcome was “inactive”. `Cc1ccc(C)c(OCCCC(C)(C)C(=O)O)c1` was tested, and the outcome was “inactive”. For `CC(C)OC(=O)C(C)(C)Oc1ccc(C(=O)c2ccc(Cl)cc2)cc1`, the outcome was “inactive”. With `CC(C)(Oc1ccc(Cl)cc1)C(=O)O` the outcome was “inactive”. For `C=C(c1ccc(C(=O)O)cc1)c1cc2c(cc1C)C(C)(C)CCC2(C)C`, the outcome was “inactive”.
